Assay outcomes (PubChem)
An excerpt weighted towards active compounds, which were near 2.9% of everything screened.
EBNA-1 inh – blocks EBNA-1 binding to DNA; EBNA-1 DNA binding, fluorescence polarization; inhibition, % at 14.8 µM; 300,000 tested, 0.34% active; AID 1950; in the data active = inhibition above about 28%
ZTA DNA inh – blocks Epstein-Barr virus ZTA, an EBNA-1 counter-screen; ZTA-DNA binding, fluorescence polarization; 320,000 tested, 0.15% active; inhibition, % at 11 µM; in the data active = inhibition above about 33%
Target sequence (P03206 whole entry, looked up): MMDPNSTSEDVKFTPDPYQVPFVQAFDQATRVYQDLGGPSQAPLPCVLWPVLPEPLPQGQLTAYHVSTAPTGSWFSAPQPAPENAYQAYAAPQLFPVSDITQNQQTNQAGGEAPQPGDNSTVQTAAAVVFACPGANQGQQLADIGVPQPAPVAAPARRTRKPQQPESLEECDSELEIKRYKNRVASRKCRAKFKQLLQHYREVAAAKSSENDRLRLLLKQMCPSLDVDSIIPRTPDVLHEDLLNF
PAFAH1B3 FP inh – blocks human PAF acetylhydrolase 1B catalytic subunit 3; recombinant PAFAH1B3, FP-rhodamine probe, fluorescence polarization; inhibition, % at 3.39 µM; 340,000 tested, 0.28% active;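 active = inhibition above the screen-wide average of all tested compounds plus 3 SD, cut at about 25% in these data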
rCAG binder – binds r(CAG) RNA repeats; r(CAG) RNA repeat, TO-PRO-1 dye displacement fluorescence; inhibition, % at 3 µM; 370,000 tested, 1.3% active; AID 651821;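 active = inhibition above the plate cutoff, the mean of all test compounds on that plate plus 3 SD, cut at about 35% in these data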;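 also: higher means more dye released from RNA so lower well fluorescence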
PAFAH1B2 FP inh – blocks human PAF acetylhydrolase 1b catalytic subunit 2 | P68402 | recombinant PAFAH1B2, FP-rhodamine activity probe, fluorescence polarization | inhibition, % at 3.39 µM | 340,000 tested, 1.2% active;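 active = inhibition above the mean of all tested compounds plus 3 SD, cut at about 24% in these data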
Target sequence (P68402 whole entry, looked up): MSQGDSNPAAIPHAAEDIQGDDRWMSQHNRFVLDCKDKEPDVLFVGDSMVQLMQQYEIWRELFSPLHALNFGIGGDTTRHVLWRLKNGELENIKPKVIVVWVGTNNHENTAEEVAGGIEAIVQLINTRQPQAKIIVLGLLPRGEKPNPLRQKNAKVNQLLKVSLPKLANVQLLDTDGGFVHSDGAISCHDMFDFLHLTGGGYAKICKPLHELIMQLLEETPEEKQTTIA
PAFAH2 FP inh – PAFAH2 (human) inhibition; recombinant PAFAH2, FP-rhodamine activity probe, fluorescence polarization; inhibition, % at 3.39 µM; 340,000 tested, 0.99% active; AID 492956;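 active = inhibition above the mean over all tested compounds plus 3 SD, cut at about 30% in these data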;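 also: inhibitors block probe labeling of enzyme so polarization drops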
Zta DNA confirm – EBV ZTA DNA binding inhibition, confirmation. shares compounds with ZTA DNA inh. Zta-ZRE DNA binding, fluorescence polarization. AID 2361. 320 tested, 30% active. inhibition, % at 11.1 µM;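 active = mean inhibition across triplicate runs above the hit threshold derived for the original primary screen, cut at about 33% in these data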
EBNA-1 counter – EBNA-1 DNA binding inhibition, counter-screen for ZTA. shares compounds with ZTA DNA inh. fluorescence polarization. inhibition, % at 14.8 µM. 320 tested, under 10 active. AID 2362; call rule not given here
A number is an active result; - = inactive; . = not tested or not shown; + = active, no number.

SMILES	EBNA-1 inh	ZTA DNA inh	PAFAH1B3 FP inh	rCAG binder	PAFAH1B2 FP inh	PAFAH2 FP inh	Zta DNA confirm	EBNA-1 counter
O=C(c1ccc(F)cc1)N1CCN(Cc2ccccc2)CC1	-	-	-	-	-	-	.	.
Nc1ccc(N2CCOCC2)c2nonc12	-	55	-	-	-	-	-	-
COc1ccc(S[C@]2(C(=O)N3CCN(c4ncccn4)CC3)CC(=O)N(C(=O)/C=C/c3ccccc3)[C@@H]2c2ccc(OC)cc2)cc1	.	.	.	-	.	.	.	.
O=C1c2ccccc2-c2onc3ccc(NCc4ccco4)c1c23	-	83	104	.	105	121	46	-
Cc1[nH]ccc(=O)c1Oc1ncc(C(F)(F)F)cc1Cl	-	-	-	-	-	-	.	.
CC1=[N+](C)c2ccc3ccccc3c2C1(C)C	-	+	-	-	-	-	69	-
Cn1c2ccccc2c(=O)n2c(=O)c3ccccc3cc12	-	43	.	.	.	.	33	-
Nc1ccc2c(c1)C(=O)C(=O)c1ccccc1-2	-	58	76	-	25	62	65	-
CCC1=C(OC(=O)N(CC)CC)N2C(=O)OC(=NCCc3c[nH]c4ccccc34)[C@]2(C)[C@H]2C1=CC[C@H]1C(=O)N(C)C(=O)[C@H]12	-	-	-	-	-	-	.	.
CC(=O)Nc1ccc(S(=O)(=O)Nc2ncccn2)cc1	-	-	-	-	-	-	.	.
CN(C)C(=O)C[C@H]1CC[C@H]2[C@H](COc3ccc(NC(=O)C4CC4)cc3C(=O)N2C)O1	.	.	.	-	.	.	.	.
Cc1ccccc1[C@H](NC1c2ccccc2C=Cc2ccccc21)P(=O)(c1ccccc1)c1ccccc1	.	.	.	-	.	.	.	.
CCc1nnc(NS(=O)(=O)c2ccc(NC(=O)COc3ccc4ccccc4c3)cc2)s1	-	-	-	-	-	-	.	.
O=C(COc1ccc(S(=O)(=O)NC2CCCCC2)cc1Cl)NCC1CCCO1 (stereo unspecified)	-	152	-	-	-	-	-	-
CN(C)C(=O)CCCCCCCCC(=O)N(C)C	-	33	.	-	.	.	-	-
Cc1cc(C(=O)Nc2cccc(/C=C/C(=O)O)c2)c(C)o1	-	-	-	-	-	-	.	.
CC(C)c1ccc(NC(=O)COc2ccc(S(=O)(=O)N3CCOCC3)cc2)cc1	-	35	-	-	-	-	-	-
COc1cc(NC(=O)c2csc(N)n2)cc(C(=O)Nc2cccc(C(F)(F)F)c2)c1	-	41	-	-	-	-	-	-
CC1(C)CC(=O)C2=C(C1)OC(N)=C(C#N)C2c1ccccc1[N+](=O)[O-] (stereo unspecified)	-	129	-	-	-	-	-	-
O=C(O)c1ccc2c(c1)C(=O)/C(=C\c1ccco1)C2=O	-	62	35	-	-	-	63	-
CCOC(=O)c1ccc(N2CSC3=C(C#N)C(c4ccc(OC)cc4OC)CC(=O)N3C2)cc1 (stereo unspecified)	-	-	-	-	-	-	.	.
O=C(NCCCN1CCOCC1)c1ccc(/C=C2\Oc3ccccc3N(Cc3ccccc3F)C2=O)cc1	-	48	-	-	-	-	-	-
Cc1ccc(-n2nc(C(=O)NCc3ccco3)c3c4ccccc4n(C)c3c2=O)cc1	-	45	-	-	-	-	-	-
CCCCNC(=S)N1CCN(C(c2ccccc2)c2ccccc2)CC1	-	43	-	-	-	-	-	-
Cn1c(=O)c(=O)n(C)c2cc(S(=O)(=O)N3CCN(CCO)CC3)ccc21	.	.	.	-	.	.	.	.
SMILES	EBNA-1 inh	ZTA DNA inh	PAFAH1B3 FP inh	rCAG binder	PAFAH1B2 FP inh	PAFAH2 FP inh	Zta DNA confirm	EBNA-1 counter
COc1cccc(=O)c2c(C)n(-c3ccc(C(=O)O)cc3)c(C)c12	-	46	-	-	-	-	-	-
COc1ccc(S(=O)(=O)c2nnn(-c3ccccc3Cl)c2N)cc1	-	-	-	-	-	-	.	.
COc1ccc(C(=O)OCC(=O)N2c3ccccc3CC2C)cc1S(=O)(=O)N1CCOCC1 (stereo unspecified)	.	.	.	-	.	.	.	.
C/C=C\C=C\C(=O)N1CC2(CC(c3cccc(NC(=O)CC)c3)=NO2)C[C@H]1C(N)=O (stereo partly specified)	-	35	-	-	-	-	-	-
C=CCOC(=O)N1CCN(C(=O)c2ccc3c(c2)nc(C)n3C2CCCC2)CC1	.	.	.	-	.	.	.	.
NC1=NC[C@H](c2ccccc2)N1CCCCC1CCCCC1	-	33	-	-	-	-	-	-
CCn1c(CSc2n[nH]c(N)n2)nc2cc(C(=O)O)ccc21	-	34	36	-	38	52	39	-
CC(C)(C)C(=O)OC12CCCN(C1)/C(=C/c1cccnc1)C2 (stereo unspecified)	.	.	.	-	.	.	.	.
S=c1[nH]nc(-c2ccccc2)n1/N=C/C=C/c1ccco1	-	-	-	-	-	-	.	.
C=CCN1C(=O)[C@@H](CC(=O)NCCCOCCCC)[C@]2(C(=O)OC)CCCCC=C12	.	.	.	-	.	.	.	.
CCCN(CCC)C(=O)COc1cc(=O)n(CC)c2ccccc12	-	118	-	-	-	-	-	-
COCC1CCCCN1C(=O)c1ccc2nc(Cc3ccc(OC)c(OC)c3)oc2c1 (stereo unspecified)	-	35	-	-	-	-	-	-
CCOc1cc(/C=C2/C(=O)ON=C2C)ccc1OCc1ccc(F)cc1	-	35	-	-	-	-	-	-
